IDE exosite FP: displaces the probe from the exo-site of human IDE; purified IDE, FL-6b probe fluorescence polarization; active compounds read low; z-score at 20 µM; actives 6.3% (n = 17,000); AID 1259349;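 active means z-score of -3 or lower, meaning strong loss of probe binding signal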;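 further: His-tagged human IDE residues 42-1019 made in E. coli with 30 nM FL-6b probe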
Target sequence (P14735 42-1019 limits assumed): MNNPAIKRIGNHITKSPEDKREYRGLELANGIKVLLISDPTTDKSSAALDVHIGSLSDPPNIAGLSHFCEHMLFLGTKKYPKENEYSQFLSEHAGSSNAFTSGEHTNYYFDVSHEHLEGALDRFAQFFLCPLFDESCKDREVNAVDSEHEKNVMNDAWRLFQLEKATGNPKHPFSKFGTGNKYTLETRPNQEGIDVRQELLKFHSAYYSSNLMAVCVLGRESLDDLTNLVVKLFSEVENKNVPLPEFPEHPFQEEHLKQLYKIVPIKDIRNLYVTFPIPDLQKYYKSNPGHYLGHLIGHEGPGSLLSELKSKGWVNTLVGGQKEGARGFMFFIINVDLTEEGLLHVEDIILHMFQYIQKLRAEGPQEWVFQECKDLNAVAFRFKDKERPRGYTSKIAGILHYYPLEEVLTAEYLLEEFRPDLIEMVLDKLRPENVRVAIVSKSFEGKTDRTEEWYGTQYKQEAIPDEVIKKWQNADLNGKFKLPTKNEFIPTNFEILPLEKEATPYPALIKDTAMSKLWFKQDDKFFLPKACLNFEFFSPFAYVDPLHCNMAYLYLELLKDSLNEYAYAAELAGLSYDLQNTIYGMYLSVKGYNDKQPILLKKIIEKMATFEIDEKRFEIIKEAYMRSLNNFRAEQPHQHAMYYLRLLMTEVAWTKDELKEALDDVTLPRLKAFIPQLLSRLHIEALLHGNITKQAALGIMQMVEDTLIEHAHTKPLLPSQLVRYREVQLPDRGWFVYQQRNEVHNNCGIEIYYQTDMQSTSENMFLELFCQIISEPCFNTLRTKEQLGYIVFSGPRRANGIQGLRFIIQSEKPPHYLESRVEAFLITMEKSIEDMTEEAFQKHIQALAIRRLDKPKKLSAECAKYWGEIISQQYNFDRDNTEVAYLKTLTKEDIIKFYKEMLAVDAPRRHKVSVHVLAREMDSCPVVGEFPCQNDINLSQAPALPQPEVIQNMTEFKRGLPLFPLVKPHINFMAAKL
A number is an active result; - = inactive; ! = not confirmed by another sample. The entries come from a sample that favours hits as a whole.

SMILES	IDE exosite FP
Cc1cccc(-c2ccc([C@H]3[C@@H](CO)N4CCCCN(CCC(F)(F)F)C[C@@H]34)cc2)c1	-
CS(=O)(=O)N1[C@H](CO)[C@H](c2ccccc2-c2ccc(F)cc2)[C@@H]1C#N	-
O=C(c1ccccc1F)N1C[C@H]2[C@@H](c3ccccc31)[C@@H](CO)N2Cc1ccc2c(c1)OCO2	-
CC(=O)N1CC(=O)N2[C@H](CO)[C@@H](c3ccc(-c4ccc(C#N)cc4)cc3)[C@H]2C1	-
COCc1cn(CC[C@@H]2CC[C@@H](NC(=O)Nc3c(C)noc3C)[C@H](CO)O2)nn1	-
COc1ccc(NC(=O)N2CCCCN3[C@H](CO)[C@H](c4ccc(-c5ccccc5F)cc4)[C@@H]3C2)cc1	-
CC(C)NC(=O)N1CCCCN2[C@H](CO)[C@@H](c3ccc(C#Cc4ccccc4)cc3)[C@@H]2C1	-7.5
O=C(Nc1ccc(F)cc1)N1CC(=O)N2[C@@H](CO)[C@@H](c3ccc(Br)cc3)[C@@H]2C1	-
CC(C)CC#Cc1ccc([C@H]2[C@@H](CO)N3C(=O)CN(C(=O)c4ccccn4)C[C@@H]23)cc1	-
C/C=C/c1ccc([C@@H]2[C@@H](CO)N3C(=O)CN(C(=O)c4cnccn4)C[C@H]23)cc1	-
CC(C)CC#Cc1ccc([C@@H]2[C@H]3CN(C(=O)c4cnccn4)CC(=O)N3[C@H]2CO)cc1	-
N#C[C@H]1N[C@@H](CO)[C@@H]1c1ccc(-c2ccccc2F)cc1	-
C[C@@H]1CCCCO[C@H](CN(C)Cc2ccc(C(=O)O)cc2)[C@H](C)CN([C@@H](C)CO)C(=O)c2cc(N(C)C)ccc2O1	-
COc1ccc(-c2ccc([C@@H]3[C@@H](CO)N4C(=O)CN(C(=O)C5CCOCC5)C[C@H]34)cc2)cc1	-
COc1cccc(C#Cc2ccc([C@H]3[C@@H](CO)N(C(=O)C4CCC4)[C@H]3C#N)cc2)c1	-
COc1cccc(-c2ccc([C@@H]3[C@@H](CO)N4C(=O)CN(C(=O)C5CCC5)C[C@@H]34)cc2)c1	-12
O=C(C[C@H]1C[C@H]2c3cc(NC(=O)CC4CC4)ccc3O[C@H]2[C@H](CO)O1)NCC1CC1	-
CCc1sc(N2[C@@H](C#N)[C@@H](c3ccccc3-c3ccc(F)cc3)[C@@H]2CO)nc1C	-
N#C[C@H]1[C@@H](c2ccccc2-c2cccc(F)c2)[C@@H](CO)N1C(=O)C1CCCCC1	-
O=C(c1ccccc1F)N1CC(=O)N2[C@H](CO)[C@@H](c3ccc(C#Cc4ccc(F)cc4)cc3)[C@@H]2C1	-
COc1cccc(-c2ccc([C@@H]3[C@@H](CO)N4C(=O)CN(C(=O)C5CC5)C[C@H]34)cc2)c1	-5.2
COc1ccccc1C#Cc1ccc([C@H]2[C@@H](C#N)N(C(=O)C3CCC3)[C@H]2CO)cc1	-4.87
COc1ccccc1C#Cc1ccc([C@H]2[C@@H](C#N)N(C(=O)C3CCCCC3)[C@H]2CO)cc1	-
COCC(=O)N1CCCCN2[C@@H](CO)[C@H](c3ccc(C#Cc4ccccc4)cc3)[C@@H]2C1	-11.3
Cc1ccccc1-c1ccc2c(c1)O[C@H](CN(C)C(=O)Nc1ccc(C(F)(F)F)cc1)[C@H](C)CN([C@@H](C)CO)S2(=O)=O	-
SMILES	IDE exosite FP
N#C[C@H]1[C@H](c2ccc(-c3cncnc3)cc2)[C@H](CO)N1C(=O)CN1CCOCC1	-
Cc1ccccc1-c1ccc([C@@H]2[C@@H](CO)N3C(=O)CN(C(=O)c4cccnc4)C[C@H]23)cc1	-
CC(C)NC(=O)N1[C@@H]2CNC[C@H]1C2c1ccc(-c2ccc(C#N)cc2)cc1 (stereo not given in full)	-
COc1ccc(-c2ccc([C@@H]3[C@@H](CO)N4CCCCN(C(=O)NC(C)C)C[C@@H]34)cc2)cc1	-4.1
COCC(=O)N1CC(=O)N2[C@@H](CO)[C@H](c3ccc(C#CCc4ccccc4)cc3)[C@@H]2C1	-
COc1cccc(-c2ccc([C@H]3[C@@H](CO)N4CCCCN(S(=O)(=O)c5cn(C)cn5)C[C@H]34)cc2)c1	-3.9
CC(=O)N1CC(=O)N2[C@H](CO)[C@@H](c3ccc(C#CC(C)C)cc3)[C@H]2C1	-
COCC(=O)N1[C@H](C#N)[C@@H](c2ccc(-c3cccc(F)c3)cc2)[C@@H]1CO	-
O=C(C1CCOCC1)N1CC(=O)N2[C@H](CO)[C@H](c3ccc(/C=C/c4ccccc4)cc3)[C@@H]2C1	-4.8
O=C(C[C@@H]1CC[C@@H]2[C@H](COC[C@@H](O)CN2Cc2cc(F)ccc2F)O1)NCc1ccc(Oc2ccccc2)cc1	-
C/C=C/c1ccc([C@H]2[C@H](CO)N3C(=O)CN(C(=O)Nc4ccc(OC)cc4)C[C@@H]23)cc1	-
COc1ccccc1C#Cc1ccc([C@@H]2[C@@H](C#N)N(C(=O)C3CCCCC3)[C@H]2CO)cc1	-7.99
O=C(Nc1ccc(F)cc1)N1CC(=O)N2[C@H](CO)[C@@H](c3ccc(-c4ccc(F)cc4)cc3)[C@@H]2C1	-
CN(C)C(=O)c1ccc(-c2ccc([C@H]3[C@@H](CO)N4C(=O)CN(C(=O)C5CCCC5)C[C@H]34)cc2)cc1	-
O=C(C1CCCCC1)N1CC(=O)N2[C@H](CO)[C@H](c3ccc(-c4cccnc4)cc3)[C@@H]2C1	-
O=C(CC1CC1)N1CC2(C1)[C@H](c1ccccc1)[C@H](CO)N2Cc1ccccn1	-
Cc1ccc(-c2ccc([C@H]3[C@@H](CO)N4C(=O)CN(C(=O)c5ccccc5)C[C@@H]34)cc2)cc1	-
N#C[C@@H]1[C@H](c2ccc(C#CC3CCCCC3)cc2)[C@H](CO)N1C(=O)c1cccc(F)c1	-
N#C[C@H]1[C@H](c2ccc(-c3cccc(F)c3)cc2)[C@@H](CO)N1c1nc(-c2ccccc2)cs1	-
COc1ccc(C#Cc2ccc([C@@H]3[C@@H](CO)N4C(=O)CN(C(=O)c5ccncc5)C[C@H]34)cc2)cc1	-
COc1ccc(CN2CC3(CN(C(=O)Cc4ccccc4)C3)c3c([nH]c4cc(OC)ccc34)[C@@H]2CO)cc1	-
O=C(C1CCCCC1)N1CC(=O)N2[C@@H](CO)[C@H](c3ccc(-c4cccnc4)cc3)[C@@H]2C1	-
C/C=C/c1ccc([C@H]2[C@@H](CO)N(C(C)=O)[C@H]2CN(C)C(=O)c2ccccn2)cc1	-
C/C=C/c1ccc([C@@H]2[C@@H](CN(C)C(=O)CC3CC3)N(C(=O)C3CC3)[C@H]2CO)cc1	-
O=C(Nc1cccc(F)c1)N1CC(=O)N2[C@H](C1)[C@@H](c1ccc(-c3cccc(F)c3)cc1)[C@@H]2CO	-
SMILES	IDE exosite FP
CCCC#Cc1ccc([C@H]2[C@H]3CN(C(=O)NC4CCCC4)CCCCN3[C@H]2CO)cc1	-
O=C(c1cnccn1)N1CC(=O)N2[C@H](CO)[C@@H](c3ccc(-c4ccc(F)cc4)cc3)[C@H]2C1	-
CS(=O)(=O)N1CC(=O)N2[C@H](C1)[C@@H](c1ccc(C#Cc3cccc(F)c3)cc1)[C@@H]2CO	-
Cc1cccc(-c2ccc([C@H]3[C@@H](CO)N4CCCCN(Cc5ccncc5)C[C@H]34)cc2)c1	-5.9
COc1ccccc1-c1ccc(C2[C@@H]3CN(C(=O)c4cccnc4)C[C@H]2N3)cc1 (stereo not given in full)	-13.8!
Cc1ccc(-c2ccc([C@H]3[C@@H](CO)N4C(=O)CN(C(=O)NC(C)C)C[C@@H]34)cc2)cc1	-
CCCNC(=O)N1CC(=O)N2[C@H](CO)[C@H](c3ccc(C#Cc4ccccc4)cc3)[C@@H]2C1	-9.6
COc1ccc2c3c([nH]c2c1)[C@H](CO)N(S(C)(=O)=O)CC31CN(C(=O)Cc2cccnc2)C1	-
